Bioassay records as filed in PubChem BioAssay.
PLK1 PBD block = qHTS for Inhibitors of PLK1-PDB (polo-like kinase 1 - polo-box domain): Primary Screen | Plk1 PBD binding of FITC phosphopeptide, fluorescence polarization | Potency, µM, usual class: inhibitors | actives 2.8% (n = 360,000); also: series mostly up to about 57 µM; nearly all actives have a fitted effect of over 65% in size
Target sequence (P53350 whole entry, looked up, the tested form may be a part): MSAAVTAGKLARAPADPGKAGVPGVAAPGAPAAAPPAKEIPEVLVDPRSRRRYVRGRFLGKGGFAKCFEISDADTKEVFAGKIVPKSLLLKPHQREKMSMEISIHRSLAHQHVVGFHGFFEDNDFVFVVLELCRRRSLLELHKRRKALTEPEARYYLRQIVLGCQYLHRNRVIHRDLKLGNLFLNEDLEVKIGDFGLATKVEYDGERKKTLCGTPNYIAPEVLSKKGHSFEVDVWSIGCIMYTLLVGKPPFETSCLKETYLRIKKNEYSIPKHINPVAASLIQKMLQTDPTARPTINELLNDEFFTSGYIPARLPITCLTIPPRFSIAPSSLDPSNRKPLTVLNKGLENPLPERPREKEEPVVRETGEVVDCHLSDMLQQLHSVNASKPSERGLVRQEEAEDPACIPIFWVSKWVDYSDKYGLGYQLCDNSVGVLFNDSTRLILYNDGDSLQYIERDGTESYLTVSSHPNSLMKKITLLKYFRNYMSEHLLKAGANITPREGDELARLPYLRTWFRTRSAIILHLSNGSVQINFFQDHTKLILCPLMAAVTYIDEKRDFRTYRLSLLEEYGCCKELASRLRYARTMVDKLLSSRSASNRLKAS
TSHR antagonist = Antagonists of the Thyroid Stimulating Hormone Receptor: HTS campaign; TSHR-expressing cells, TSH-stimulated cAMP HTRF, 2 h; hits give low values; activity change, negative = inhibition, % at 11.5 µM; Thyrotropin receptor (Homo sapiens), P16473; AID 504810, 2011; actives 0.2% (n = 330,000);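 active = activity change below a set negative limit, meaning inhibition stronger than a set level, cut at about -70% in these data; inconclusive = activity change between two set negative limits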
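Read-out is FRET at 665 nm (cryptate excitation 337 nm) from a cryptate-tagged anti-cAMP antibody, competed by cell cAMP against cAMP-d2. Compounds are tested on freshly harvested TSHR cells challenged with 4nM TSH (EC80) for 2 hours at 37 deg C.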
Vif-A3G inh = qHTS for Inhibitors of Vif-A3G Interactions: qHTS | actives 0.076% (n = 410,000) | HeLa A3G-eYFP + Vif (tagged APOBEC3G with the HIV-1 protein that degrades it), YFP fluorescence, overnight | AID 602310, 2012 | Potency, µM (highest dose often 46.1 µM), actives largely listed as inhibitors | DNA dC->dU-editing enzyme APOBEC-3G (Homo sapiens), Q9HC16; also: nearly all actives have a fitted effect of over 60% in size
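Read-out is eYFP fluorescence (Ex 488/Em 500-530) from Vif-expressing HeLa A3G-eYFP cells; more signal means A3G escaped Vif-mediated degradation. Cells plated overnight, compound pinned in, incubated overnight at 37 deg C.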
VDR inhibitor = Inhibitors of the vitamin D receptor (VDR): qHTS; Potency, µM, most hits filed as inhibitors; actives 0.93% (n = 400,000); AID 504847, 2011; Vitamin D3 receptor (Homo sapiens), P11473; VDR-SRC2-3 peptide fluorescence polarization, 2 h
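Compounds are added to VDR with labelled SRC2-3 coactivator peptide and held 2 h at room temperature. Inhibition of the VDR–peptide interaction is then read as a change in fluorescence polarization.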
Vif-APOBEC3F blk = qHTS for Inhibitors of Vif-A3F Interactions: qHTS; Potency, µM (titrated, usually from 46.1 µM); HeLa A3F-eYFP + Vif (tagged APOBEC3F with the HIV-1 protein that degrades it), YFP fluorescence increase; actives 0.2% (n = 390,000); also: nearly all actives have a fitted effect of over 65% in size
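HeLa cells stably expressing Vif plus C-terminally eYFP-tagged A3F were seeded, incubated overnight at 37 deg C, dosed with compound, incubated overnight again at 37 deg C. Yellow fluorescence (Ex 488/Em 500-530) reported blocked Vif-mediated A3F-eYFP degradation.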
VDR inh confirm = qHTS for Inhibitors of the vitamin D receptor (VDR): Hit Validation in Primary Screen | VDR-coactivator inhibition assay, qHTS confirmation | shares compounds with VDR inhibitor | actives 89% (n = 840) | Potency, µM, actives largely listed as inhibitors
VDR FP = qHTS for Inhibitors of the vitamin D receptor (VDR): Hit Validation using a Fluorescein Assay; shares compounds with VDR inhibitor; VDR-coactivator binding, fluorescein fluorescence polarization; Potency, µM (doses to about 57.1 µM), hits mostly inhibitors; actives 48% (n = 840)
VDR bla = qHTS for Inhibitors of the vitamin D receptor (VDR): Hit Validation using a Beta-Lactamase Assay; shares compounds with VDR inhibitor; VDR beta-lactamase reporter cells, FRET ratio; cells co-treated with VDR agonist LG190178; Potency, µM (series often up to 46.1 µM), actives largely listed as inhibitors; actives 23% (n = 840); AID 602202, 2012
VDR cytotox = qHTS for Inhibitors of the vitamin D receptor (VDR): Hit Validation using a Cytotoxicity Assay | shares compounds with VDR inhibitor | cytotoxicity counter-screen, cell viability, qHTS | Potency, µM (doses to about 48.3 µM), usual class: cytotoxic | actives 18% (n = 840); also: nearly all actives have a fitted effect of over 75% in size
Each line names hits and unclear results; the compound was inactive in the other large screens (follow-up assays come after a bar, where shown). A selection: hits, their analogues and other compounds. The true share with any hit is near 3.1%. Unless noted, calls follow the shape of the dose curve; as a rule, active = well fitted curve in the direction sought with a large enough effect; inconclusive = small, poorly fitted or top-dose-only effect, or another doubt; inactive = no such curve, though single readings can be large; an effect the other way counts as inactive or inconclusive.

Cc1ccc(CS(=O)(=O)c2ncc(Cl)c(C(=O)Nc3nnc(C(C)C)s3)n2)cc1	PLK1 PBD block inconclusive, TSHR antagonist inconclusive, Vif-A3G inh inconclusive, VDR inhibitor 13µM | VDR inh confirm 6.7 | VDR FP 3.2µM | VDR bla 9.2µM | VDR cytotox 18µM
CC[C@@]1([C@@H]2O[C@@H]([C@H]3O[C@@](O)(CO)[C@H](C)C[C@@H]3C)C[C@@H]2C)CC[C@@H]([C@]2(C)CCC3(C[C@H](O)[C@@H](C)[C@@H]([C@@H](C)[C@@H](OC)[C@H](C)C(=O)O)O3)O2)O1 (stereo not given in full)	none (no result: PLK1 PBD block, TSHR antagonist, Vif-A3G inh, Vif-APOBEC3F blk)
CCOC(=O)N1C(=O)[C@@](CC)(c2ccccc2)N1C(=O)OCC	PLK1 PBD block 13µM, VDR inhibitor 79µM | VDR inh confirm 21 | VDR FP inactive | VDR bla inactive | VDR cytotox inconclusive
CC(=O)Nc1ccc(-c2cc(N)n(-c3ccccc3)n2)cc1	none
COc1ccc(CN(Cc2ccccc2)C(=O)CN2CCN(C)CC2)cc1COc1ccc(NC(C)=O)cc1	none (no result: PLK1 PBD block, TSHR antagonist, Vif-A3G inh, Vif-APOBEC3F blk)
Cc1ccc(C=Nc2ccc(N(C)C)cc2)o1	VDR inhibitor 1µM | VDR inh confirm 12 | VDR FP inactive | VDR bla inactive | VDR cytotox inactive
Cc1ccc(Cl)cc1N1CCN(C(=O)C2CCC(=O)N(C3CCCCCC3)C2)CC1 (stereo not given)	none
COc1ccc(C2C=C3CNS(=O)(=O)C3CC2OC(=O)c2ccc(C(F)(F)F)cc2)cc1 (stereo not given)	none (no result: PLK1 PBD block, TSHR antagonist, Vif-APOBEC3F blk)
CCn1c(=O)n(C2=C(CO)CN(CC3CCCCCCC3)CC2)c2ccccc21	none (no result: PLK1 PBD block, TSHR antagonist, Vif-A3G inh, Vif-APOBEC3F blk)
O=C(C[N+]1(CC(O)c2ccccc2)CCCCC1)c1ccccc1 (stereo not given)	none (no result: PLK1 PBD block, TSHR antagonist, VDR inhibitor, Vif-APOBEC3F blk)
O=C(CN1C2=NCCN2c2ccccc21)c1ccc(Br)cc1	none
COc1cccc(OC)c1-c1cc(CCCc2cc(-c3c(OC)cccc3OC)nc3ccccc23)c2ccccc2n1	none (no result: PLK1 PBD block, TSHR antagonist, VDR inhibitor, Vif-APOBEC3F blk)
C1CCC(NC(=NC2C3CC4CC(C3)CC2C4)N2CCOCC2)CC1 (stereo not given)	none (no result: PLK1 PBD block, TSHR antagonist, Vif-A3G inh, Vif-APOBEC3F blk)
O=C(O)C1CCCC1	none (no result: PLK1 PBD block, TSHR antagonist, VDR inhibitor, Vif-APOBEC3F blk)
CCCN1CCCC(c2cccc(S(C)(=O)=O)c2)C1 (stereo not given)	none (no result: PLK1 PBD block, TSHR antagonist, Vif-A3G inh, Vif-APOBEC3F blk)
CCC(=O)OCCNc1cc(Sc2nccn2C)c2nonc2c1[N+](=O)[O-]	PLK1 PBD block 2.1µM, TSHR antagonist -97, VDR inhibitor 32µM | VDR inh confirm 21 | VDR FP inconclusive | VDR bla inconclusive | VDR cytotox 15µM
COCCCNC(=O)c1ccc2c3c(onc13)-c1ccccc1C2=O	PLK1 PBD block 5.3µM, VDR inhibitor 35µM | VDR inh confirm 3.8 | VDR FP inconclusive | VDR bla inconclusive | VDR cytotox inconclusive
CCOc1ccc(/C=C/C(=O)Nc2sc3c(c2C(=O)OC)C(C(=O)OC)CC3)cc1 (stereo not given)	VDR inhibitor 22µM (no result: PLK1 PBD block, TSHR antagonist) | VDR inh confirm inconclusive | VDR FP 3.5µM | VDR bla 13µM | VDR cytotox inconclusive
CC(=O)OCC(NC(=O)C(COCc1ccccc1)NC(=O)OC(C)(C)C)C1OC(n2cc(F)c(=O)[nH]c2=O)C(OC(C)=O)C1OC(C)=O (stereo not given)	none (no result: PLK1 PBD block, TSHR antagonist, Vif-APOBEC3F blk)
CN(C)/C=N/c1sc2c(c1C#N)CCCCC2	none
COC(=O)C1=C[C@@H](C(=O)OC)C2C3=C(C(=O)[C@@]2(C)NC(=O)c2ccccc2)[C@H](c2ccccc2)n2c(=O)n(-c4ccccc4)c(=O)n2[C@@H]3C1 (stereo not given in full)	none (no result: PLK1 PBD block, TSHR antagonist, Vif-APOBEC3F blk)
CC(C)c1nnc(NC(=O)c2nc(S(=O)(=O)Cc3ccccc3F)ncc2Cl)s1	TSHR antagonist inconclusive, Vif-A3G inh inconclusive, VDR inhibitor 20µM | VDR inh confirm 8.4 | VDR FP 3.2µM | VDR bla 18µM | VDR cytotox 21µM
S=c1[nH]nc(COc2ccccc2)n1/N=C/c1cccc(Cl)c1Cl	PLK1 PBD block inconclusive
CCSc1nnc(NC(=O)c2nc(S(=O)(=O)Cc3ccc(F)cc3)ncc2Cl)s1	PLK1 PBD block inconclusive, VDR inhibitor inconclusive | VDR inh confirm 2.8 | VDR FP 3.5µM | VDR bla 16µM | VDR cytotox 19µM
CCc1ccc(S(=O)(=O)Nc2ccc(O)c3ccccc23)cc1	PLK1 PBD block inconclusive, VDR inhibitor inconclusive | VDR inh confirm 3 | VDR FP 8.9µM | VDR bla inconclusive | VDR cytotox inconclusive
CSc1nnc(NC(=O)c2nc(S(=O)(=O)Cc3ccccc3F)ncc2Cl)s1	PLK1 PBD block inconclusive, VDR inhibitor 20µM | VDR inh confirm 6 | VDR FP 7.9µM | VDR bla 7.3µM | VDR cytotox 11µM
CCCC(=O)OCCNc1cc(Sc2nc3ccccc3[nH]2)c2nonc2c1[N+](=O)[O-]	PLK1 PBD block 1.9µM, Vif-A3G inh inconclusive, VDR inhibitor 20µM | VDR inh confirm 8.4 | VDR FP inconclusive | VDR bla inconclusive | VDR cytotox 23µM
COc1ccc2cc(Br)ccc2c1CC(=O)N(C)C	none
O=[S@]1Oc2ccccc2-c2ccccc21	PLK1 PBD block 2.1µM, VDR inhibitor 6.3µM (no result: TSHR antagonist) | VDR inh confirm 4.7 | VDR FP inconclusive | VDR bla inactive | VDR cytotox inactive
O=[N+]([O-])c1ccc2c(c1)S(=O)(=O)C=C2	VDR inhibitor 13µM (no result: PLK1 PBD block, Vif-A3G inh, Vif-APOBEC3F blk) | VDR inh confirm 22 | VDR FP inconclusive | VDR bla 3.7µM | VDR cytotox 6µM
Cc1cccc(CS(=O)(=O)c2ncc(Cl)c(C(=O)Nc3nnc(C(C)C)s3)n2)c1	PLK1 PBD block inconclusive, TSHR antagonist -74, Vif-A3G inh inconclusive, VDR inhibitor 8.9µM | VDR inh confirm 6 | VDR FP 3.5µM | VDR bla 8.2µM | VDR cytotox 13µM
COc1ccc(Cl)cc1C(Nc1cccnc1)c1ccc2cccnc2c1O (stereo not given)	PLK1 PBD block 4.2µM, Vif-A3G inh inconclusive, VDR inhibitor 20µM | VDR inh confirm 21 | VDR FP inconclusive | VDR bla inactive | VDR cytotox inactive
